# Compounds with a hit are over-represented: about 8% of the library has one in this group of screens.
# Marburg entry inh: inhibitors of Marburg virus binding or cell entry | AID 540276 | Marburg virus pseudotyped entry inhibition, cell reporter | actives 1.8% (n = 300,000) | Potency, µM (top dose mostly 37.8 µM), inactives show top-dose activity change, negative = inhibition, actives largely listed as inhibitors; calls by dose curve; tested in HEK293 cells; also: potency is read from the fitted curve at half-maximal effect; % is scaled to controls: 0 for no effect and ±100 for the full control effect
# FMDV antiviral: blocks foot and mouth disease virus; FMDV antiviral cell-based qHTS; Potency, µM (doses to about 57.9 µM), without a hit: at the highest dose activity change, negative = inhibition, actives largely listed as inhibitors; actives 1.2% (n = 410,000); AID 1159524; calls by dose curve; tested in HEK293T cells; also: read-out not given here; potency is read from the fitted curve at half-maximal effect; % is scaled to controls: 0 for no effect and ±100 for the full control effect; nearly all actives have a fitted effect of over 45% in size
# HCMV inh: inhibitors of human cytomegalovirus | HFF cells, HCMV-luciferase reporter, 72 h; stronger effect = lower value | activity change, negative = inhibition, % at 57.5 µM | actives 4.5% (n = 410,000) | AID 1259415; in the data active = activity change below about -60%; inconclusive = no clear call, values can overlap the other calls; inactive = above about -39%; also: % is scaled to controls: 0 for no effect and ±100 for the full control effect
#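 Steps: HFFs plated, 16 h 37C; compounds added; HCMV-luciferase added to MOI 1 PFU/cell; 72 h 37C; OneGlo reagent, 5 min room temperature; luminescence read, normalized to controls.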
# HCV inhibitor: blocks hepatitis C virus. Potency, µM (titrated, usually from 41.8 µM), for the others: top-dose activity change, negative = inhibition, actives largely listed as inhibitors. AID 651820. Huh7.5.1 HCVcc-Cre infection, luciferase reporter, 44 h. actives 3.4% (n = 340,000); active = well fitted inhibition curve with a large enough effect; inconclusive = small, poorly fitted or top-dose-only effect, or another doubt; inactive = no such curve, though single readings can be large or run the other way; also: potency is read from the fitted curve at half-maximal effect; % is scaled to controls: 0 for no effect and ±100 for the full control effect
#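 Seed cells (1,000/well) for 4 h; treat with compound and infect with HCVcc-Cre, moi about 0.5. Incubate 44 h, then detect luciferase activity.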
# SARS PLpro yeast: SARS-CoV PLP inhibition in yeast | AID 485353 | Potency, µM (doses to about 32.9 µM), for inactives: at the top dose activity, positive = growth rescue, usual class: activators | S. cerevisiae expressing SARS-CoV PLpro, growth rescue | actives 0.19% (n = 330,000); calls by dose curve; also: potency is read from the fitted curve at half-maximal effect; 0% is about no effect; nearly all actives have a fitted effect of over 55% in size
# LASV entry inh: Lassa virus entry inhibition; actives 1.2% (n = 300,000); Potency, µM (doses to about 37.9 µM), without a hit: top-dose activity change, negative = inhibition, actives largely listed as inhibitors; AID 540256; Lassa virus pseudotype entry inhibition, cell reporter; calls by dose curve; tested in HEK293 cells; also: potency is read from the fitted curve at half-maximal effect; % is scaled to controls: 0 for no effect and ±100 for the full control effect; nearly all actives have a fitted effect of over 50% in size
# Starred values were filed as active, the others as inactive; ? = inconclusive; . = not tested or not shown; [ ] = remark or other dose.
SMILES,Marburg entry inh,FMDV antiviral,HCMV inh,HCV inhibitor,SARS PLpro yeast,LASV entry inh
CCOC(=O)c1ccc(NC(=O)CC2C(=O)N(c3ccc(F)cc3)C(=O)N2Cc2ccc(C)cc2)cc1 (stereo not drawn),?,-8.7%,-7.7,.,.,-10.6%[46.1 µM]
CCOC(=O)c1c(Oc2ccc(C(=O)OC)cc2)nnc(-c2ccccc2)c1-c1ccccc1,?,?,-9.4,.,.,?
CN(C)c1ccc(-c2cc(O)c3ncccc3c2)cc1,.,30.6%,-97.4*,.,-3.1%,.
CCC(C)Nc1nc(N)c([N+](=O)[O-])c(Nc2ccccc2OC)n1 (stereo not drawn),-17.1%[46.1 µM],?,?,12.6µM*,-1.7%,?
COC(=O)C1=C(C)N(Cc2ccccc2)C(=NCCN2CCOCC2)N[C@H]1CCc1ccccc1,.,-7.5%,-14.6,-3.2%,-13.3%,.
CCS(=O)(=O)c1ncc(Cl)c(C(=O)N(Cc2ccccc2)c2ccc(OC)cc2)n1,?,11.2µM*,-99.4*,.,.,?
Cc1c(C(=O)N2CCCC2)sc2ncnc(NCCCN3CCOCC3)c12,.,-5.4%,.,.,.,.
CC(C)(C)c1ccc(C(=O)NNC(=S)NC(=O)c2cccnc2)cc1,?,5.2%,?,?,0.2%,?
CC(Oc1ccc(Cl)cc1)C(=O)NCCN1C(=O)S/C(=C\c2cccnc2)C1=O (stereo not drawn),?,39.8µM*,-70.6*,?,-12.6%,?
CCOC(=O)CC(=O)CSc1nc(CC)c(C)cc1C#N,?,11.0%,-89.1*,14.6%,-1.7%,17.3%
COc1ccc(Nc2nc(-c3cccs3)nc3ccccc23)c(OC)c1,?,-14.9%,-33.3,11.2µM*,-15.9%,?
O=C(Cc1ccccc1)NNc1c2ccccc2nc2ccccc12,?,0.9%,-66.6*,?,0.2%,-10.2%[46.1 µM]
O=C([O-])c1cc(-c2ccccc2)cc(-c2ccccc2)[n+]1CCc1ccc(Cl)cc1,.,35.5µM*,-79.5*,1.1%,.,.
Cc1nc2ccccn2c1-c1csc(Nc2cccc(O)c2)n1,?,?,?,0.891µM*,1.4%,?
CCN(CC)C(=O)Cn1c(=O)cc(C)c2c(C)nn(-c3ccc(C)cc3)c21,.,1.2%,7.7,.,.,?
Cc1cc(C)c2nc(NC(=O)c3cc(C)on3)sc2c1,-0.1%,1.1%,?,-46.2%,5.4%,9.3%
CC(=O)Nc1cc(C(F)(F)F)ccc1OCCOc1ccccc1,-2.9%,-28.3%,16.4,10µM*,.,-0.1%
CCCN1CCC(=NNc2ccc(S(=O)(=O)N3CCOCC3)cc2[N+](=O)[O-])CC1,?,-6.6%,-73.1*,?,0.6%,?
CC1OC(OC2CC(O)C3(CO)C4C(O)CC5(C)C(C6=CC(=O)OC6)CCC5(O)C4CCC3(O)C2)C(O)C(O)C1O (stereo not drawn),.,?,-72.3*,?,.,.
Cc1ccc(NC(=O)C(=O)NCCN2CCN(S(=O)(=O)c3ccccc3)CC2)cc1C,-23.1%[46.1 µM],-26.2%,18.3,-6.1%,-0.4%,0.7%
CCn1cc(C(=O)NCCCN2CCCC2)c(=O)c2cc(S(=O)(=O)N3CCc4ccccc4C3)ccc21,?,-10.5%,-4.4,14.1µM*,2.8%,-19.2%
O=C(NCCN1C(=O)S/C(=C/c2cccnc2)C1=O)c1cccs1,.,-6.6%,-14.7,1.7%,-2.1%,.
C/C(=N\NC(=O)c1cccnc1)c1cccc([N+](=O)[O-])c1,.,-2.0%,-6.0,25.3%,0.5%,.
Cc1cc(C(=O)NCCN2CCN(c3cccc(Cl)c3)CC2)n(-c2ccccc2)n1,7.31µM*,?,-36.4,?,-15.2%,7.31µM*
CCOC(=O)N1CCN(C(=O)c2ccccc2NC(=O)c2ccc(C(C)(C)C)cc2)CC1,-6.4%,-4.6%,?,22.1%,-5.7%,1.9%
SMILES,Marburg entry inh,FMDV antiviral,HCMV inh,HCV inhibitor,SARS PLpro yeast,LASV entry inh
CCN(CC)CC(O)Cn1c(C)c(-c2ccccc2)c2cc([N+](=O)[O-])ccc21 (stereo not drawn),?,-11.5%,-67.9*,14.1µM*,-0.3%,?
C/C=C1/C(=O)C[C@@H]2[C@H]3CCC4=CC(=O)CC[C@]4(C)[C@@H]3CC[C@]12C,.,-12.0%,.,.,.,.
COc1ccc(C(=O)NCCN(C)C)c2nc3ccccc3cc12,1.26µM*,-11.1%,-99.7*,?,.,?
CC[n+]1c(/C=C/C=C/c2ccc(N(C)C)cc2)sc2ccccc21,1.78µM*,?,-110.4*,2.82µM*,-6.8%,?
COc1cc(C(=O)N2CCc3ccccc32)cc(OC)c1OC,?,-16.4%,27.7,0.0%,-4.9%,-7.1%
CC(C)(O)CN(C(=O)c1ccc([N+](=O)[O-])cc1)C1CCCC1,0.8%,-18.0%,-18.9,10.0%,.,0.5%
CCOc1ccc(NC(=O)Cn2c(=O)n(-c3ccc(C)cc3)c(=O)c3cc(OC)c(OC)cc32)cc1,-1.8%[46.1 µM],-19.5%,4.2,.,.,14.4%[46.1 µM]
CSc1nc(Oc2cccc(C(F)(F)F)c2)cc(C(F)(F)F)n1,?,-17.1%,0.8,4.6%,1.9%,2.7%
COc1ccc([C@H]2CC(=O)C=C(c3cc(C)ccc3OC)C2)cc1,.,-7.9%,-1.1,7.94µM*,-1.8%,.
Clc1ccc2c(c1)C(C1=NCCN1)c1ccccc1CS2 (stereo not drawn),1.3µM*,-2.2%,-15.7,?,9.7%,?
Cc1cc(C(=O)Nc2cccc(C)c2C)n(-c2ccccc2)n1,15.5%[46.1 µM],31.4%,-88.0*,5.3%,1.0%,?
COc1ccc(OC)c(CN2CCOc3ccc(C(O)c4cccnc4)cc3C2)c1 (stereo not drawn),.,-4.2%,.,.,.,.
O=C(CNC(=O)c1cccc(F)c1)N/N=C/c1cc(Br)ccc1OC(=O)/C=C/c1ccco1,18.3µM*,-16.1%,-100.7*,7.94µM*,-24.7%,?
CN(C(=O)c1cccc(NC(=O)Cc2ccc(NC(=O)C3CCCN(C(=O)CCc4ccccc4)C3)cc2)c1)C1CCCCC1 (stereo not drawn),.,14.1µM*,-75.3*,3.16µM*,.,.
O=c1cc[nH]c2ccc(OC(F)(F)F)cc12,1.7%[46.1 µM],58.0%,4.7,5.6%,0.3%,-2.0%
O=C1CCCC=C1[C@@H](O)CCOCc1ccccc1,7.4%[14.2 µM],.,.,.,.,.
CCCCCCN1C[C@H](n2cc(COC(=O)c3ccccc3)nn2)[C@@H](O)C[C@@H]1c1ccccc1,.,0.0%,-14.9,.,.,.
O=C(NNC1=Nc2ccccc2SC1)c1cccc([N+](=O)[O-])c1,?,-4.6%,-83.6*,-20.3%,-0.7%,?
CCOc1ccccc1NC(=O)C(OC(=O)c1ccc(O)cc1)c1ccccc1 (stereo not drawn),?,0.0%,30.6,?,-56.5%,?
CC(=O)O[C@@]1(C(C)=O)CCC2C3C=C(Cl)C4=CC(=O)C5CC5[C@@]4(C)C3CC[C@]21C (stereo partly drawn),.,0.0%,.,.,.,.
CCOCCCNC(=O)C(c1ccccc1)N(Cc1cccs1)C(=O)c1ccccc1O (stereo not drawn),?,18.4%,-24.0,?,2.8%,?
CCS(=O)(=O)c1nc(S(=O)(=O)c2ccc(C)cc2)c(NCc2ccccc2Cl)s1,?,15.1%,5.6,.,.,-16.1%[46.1 µM]
